# High-throughput results (PubChem)
# Pf growth 48h: P. falciparum growth inhibition at 48 hours (one generation) | P. falciparum luciferase growth in erythrocytes, 48 h | AID 504832 | hit rate 5.9% among 310,000 | Potency, µM (titrated, usually from 28.7 µM), for the others: at the top dose activity change, negative = inhibition, most hits filed as inhibitors; active = well fitted inhibition curve with a large enough effect; inconclusive = small, poorly fitted or top-dose-only effect, or another doubt; inactive = no such curve, though single readings can be large or run the other way; note: potency is the fitted concentration of half-maximal effect; % is set by controls: 0 for no effect and ±100 for the full control effect
#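 Luciferase-expressing parasites in RBCs, 2% Hct / 0.1% parasitemia final; RPMI 1640 + 0.5% Albumax; 37 C, 5% CO2, one generation; luminescence read-out, lower signal = inhibition.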
# NS1 inh: influenza NS1 inhibition; AID 2326; hit rate 0.4% among 270,000; Potency, µM (doses to about 46.1 µM), for inactives: top-dose activity, positive = more growth; note: potency is the fitted concentration of half-maximal effect; actives are rising curves; nearly all actives have a fitted effect of over 50% in size
#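 Read-out: OD600 growth recovery of NS1-expressing budding yeast. Cells grown overnight at 30C in -URA glucose medium, washed, resuspended and diluted 1:100 in 2% galactose assay medium, pH 6.0. Same strain lacking NS1 served as positive control.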
# SARS PLpro yeast: inhibitors of SARS-CoV papain-like protease in yeast. hit rate 0.19% among 330,000. S. cerevisiae expressing SARS-CoV PLpro, growth rescue. Potency, µM (highest dose often 32.9 µM), for inactives: at the top dose activity, positive = growth rescue, usual class: activators; note: potency is the fitted concentration of half-maximal effect; 0% is about no effect; nearly all actives have a fitted effect of over 55% in size
# Pf growth 96h: P. falciparum growth inhibition at 96 hour, primary screen for plastid delayed-death inhibitors; P. falciparum luciferase reporter growth, 96 h; Potency, µM (titrated, usually from 28.7 µM), inactives show at the highest dose activity change, negative = inhibition, usual class: inhibitors; hit rate 6.9% among 320,000; active = well fitted inhibition curve with a large enough effect; inconclusive = small, poorly fitted or top-dose-only effect, or another doubt; inactive = no such curve, though single readings can be large or run the other way; note: potency is the fitted concentration of half-maximal effect; % is set by controls: 0 for no effect and ±100 for the full control effect
#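 Parasite growth measured via integrated firefly luciferase reporter in P. falciparum. Infected erythrocytes at 2% hematocrit, 0.05% parasitemia final were treated 96 hours at 37 C under 5% CO2, and luminescence was read.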
# NS1 inh valid: influenza NS1 function inhibition validation; activity change, negative = inhibition, % at 32.9 µM; influenza NS1 function cell assay, 15-point titration; 1,400 tested, under 10 active; shares compounds with NS1 inh; note: 0% is about no effect
# PR8 titer: reduces influenza A/PR/8/34 replication in MDCK cells | shares compounds with NS1 inh | MDCK infected influenza A/PR/8/34, virus titer TCID50; stronger effect = lower value | virus titer (log TCID50), log10 TCID50 at 5 µM | hit rate 30% among 95 | AID 504647; call rule not given here
# Active calls of the source: *; ? = inconclusive; nt = no result given; [ ] = dose if it differs, or a comment. A selection: hits, their analogues and other compounds. The true share with any hit is near 10%. Unless noted, calls come from the whole dose curve.
SMILES,Pf growth 48h,NS1 inh,SARS PLpro yeast,Pf growth 96h,NS1 inh valid,others
O=C(NCc1ccc2[nH]c3c(c2c1)CCCC3)c1ccc(S(=O)(=O)N2CCCC2)cc1,0.0%,12.6µM*,1.0%,13.1µM*,7.4,PR8 titer=7*
O=c1cc(O)nc2n1CCCS2,41.1%,7.94µM*,6.2%,64.1%,1.4,
O=C(N/N=C/c1ccc(Cl)c([N+](=O)[O-])c1)c1cc(-c2ccc3c4c(cccc24)CC3)n[nH]1,?,5.01µM*,1.3%,?,-1.3,
CCOc1ccc(NC(=O)CN(c2ccc(OC)cc2)S(=O)(=O)c2cccs2)cc1,-5.6%,nt,3.2%,-10.2%,nt,
Cc1cc(C)cc(NC(=O)CSc2nc(=O)n3cc(C)ccc3n2)c1,6.4%,nt,-2.4%,5.8%,nt,
CCOC(=O)C1(Cc2cccc(OC)c2)CCCN(C(=O)CCN2CCCO2)C1 (configuration not stated),-8.6%,?,6.2%,59.1%,-14.7,
COc1ccccc1C(CNC(=O)C1CC(=O)N(Cc2ccc(C)cc2)C1)N1CCCC1 (configuration not stated),2.1%,nt,-1.6%,8.2%,nt,
O=C(CCS(=O)(=O)Cc1ccccc1F)NCc1ccccc1Cl,19.9%,nt,0.2%,-12.5%,nt,
COC(=O)[C@@]12CCCCN1[C@H](c1ccc(SC3CCCCC3)cc1)[C@@H]1C(=O)N(C)C(=O)[C@@H]12,?,nt,-4.7%,36.9%,nt,
CCOC(=O)C(C(=O)OCC)C(C[N+](=O)[O-])c1ccccc1 (configuration not stated),6.7%,nt,-0.3%,-12.9%,nt,
Cc1cc2ccccc2n1CCNC(=O)c1ccc(S(=O)(=O)N2CCCCC2)cc1,2.08µM*,11.2µM*,6.3%,1.65µM*,-0.2,
CC1CN(C(=S)SCCN2C(=O)CCC2=O)CC(C)O1 (configuration not stated),20.0%,0.7%,0.2%,?,nt,
CCC(C)NC(=O)c1cc(CC(C)C)on1 (configuration not stated),41.0%,?,-12.0%,11.7µM*,-17.1,
COc1ccc(N2CCN(C(=O)c3ccc(CNS(=O)(=O)c4cccc(OC)c4)cc3)CC2)cc1,-11.9%,18.6%,-8.3%,2.1%,nt,
CC(C)n1ncc(N2CCOCC2)c(Cl)c1=O,39.4%,6.5%,-0.3%,65.6%,nt,
O=C(O)c1ccc(Cl)c(S(=O)(=O)NCC2CCCO2)c1 (configuration not stated),nt,1.9%,11.5%,?,nt,
COc1cc(/C=C2\C(=O)NC(=O)N(c3ccccc3)C2=O)cc(OC)c1OC,15.8%,7.94µM*,11.0%,?,11.2,
CCN(C(=O)CSc1nc(C)c(C)c(C)n1)C1CCS(=O)(=O)C1 (configuration not stated),nt,nt,6.3%,nt,nt,
COc1cccc(CSCC(=O)O)c1,nt,3.5%,nt,nt,nt,
O=C(Nc1ccccc1N1CCN(c2ccc(F)cc2)CC1)c1ccccc1,?,?,-4.8%,nt,-27.0,
CC1CCCN(C(=O)CN2C(=O)CSc3ccc(S(=O)(=O)N4CCOCC4)cc32)C1 (configuration not stated),-16.6%,0.8%,?,2.5%,nt,
CC1(c2nnc(-c3cccc(Cl)c3)o2)CC(c2ccccc2Br)=NO1 (configuration not stated),3.9%,-17.4%,1.6%,?,nt,
COc1ccc2nc(N3CCN(C(=O)c4ccc5ncsc5c4)CC3)sc2c1,?,nt,5.2%,?,nt,
CC1(OC(=O)C2CCCC2)C(=O)C=C2C=C(c3ccsc3)N(CCc3ccccn3)C=C2C1=O (configuration not stated),?,0.5%,0.3%,?,nt,
CN(CC(=O)NC1CCCCC1)S(=O)(=O)c1ccc(Cl)cc1,18.9%,?,2.9%,nt,-1.8,
SMILES,Pf growth 48h,NS1 inh,SARS PLpro yeast,Pf growth 96h,NS1 inh valid,others
Cc1ccccc1NC(=O)C1CCCN(S(=O)(=O)c2cnc[nH]2)C1 (configuration not stated),1.5%,14.1µM*,0.1%,64.0%,2.6,
CC1=C(C#N)c2nc(N)c(C#N)c(C)c2/C1=C\c1ccc(C)cc1,?,12.6µM*,3.9%,?,?,
Cc1ccc(CCN2CC(C(=O)NC3CCCC3)CC2=O)cc1 (configuration not stated),25.9%,?,7.3%,-2.2%,-17.0,
O=C(Nc1ccc(NC(=O)c2cccnc2Cl)cc1)c1cccc(Cl)c1,14.5%,-13.0%,-0.7%,7.2%,nt,
CCCn1c(SCC(=O)Nc2sc(C)c(C)c2C#N)nnc1C(C)C,?,8.91µM*,2.8%,6.1%,-19.8,
C/C(=N/NC(=O)CNC(=O)c1ccccc1F)c1ccc2c(c1)CCCC2,2.5%,-3.7%,-2.1%,13.3%,nt,
Nc1cccnc1Sc1cccc(Cl)c1,23.9%,-11.8%,-7.2%,-7.2%,nt,
Cn1cnnc1SCC(C)(C)NS(=O)(=O)c1ccc(Cl)cc1,1.2%,?,2.3%,?,-7.2,
O=C1C(C=NCc2ccncc2)=C(O)c2ccccc21,9.7%,-0.4%,-4.7%,nt,nt,
Cc1cc(NC(=O)c2cccc(S(=O)(=O)N3CCCCCC3)c2)n(-c2ccccn2)n1,15.9%,-36.8%,-2.0%,-7.8%,nt,
COc1cc(/C=N/c2oc(C)c(C)c2C#N)cc(Br)c1O,10.8%,3.2%,-1.2%,-28.4%,nt,
CCCCOc1cccc(C(=O)Nc2ccc(S(=O)(=O)Nc3nnc(CC)s3)cc2)c1,-0.8%,8.91µM*,-5.2%,?,11.5,
Cc1ccc(S(=O)(=O)Oc2ccc(/C=N/N=C3/NC(=O)C(CC(=O)O)S3)cc2)cc1[N+](=O)[O-] (configuration not stated),13.3%,?,-8.3%,-28.8%,nt,
COc1ccc(C(=O)Nc2nc3c(s2)CCCC3)cc1S(=O)(=O)N1CCCc2ccccc21,13.1µM*,12.6µM*,13.7%,10.4µM*,-4.8,
C[C@H](NC(=O)c1nc[nH]c1C(=O)N[C@@H](Cc1ccccc1)C(=O)OCc1ccccc1)C(=O)OCc1ccccc1,?,7.94µM*,4.0%,?,16.9,
CCCC12C(=O)C(C)(C(c3ccccc3)=C1c1ccccc1)C1C(=O)N(c3ccc(C)cc3)C(=O)C12 (configuration not stated),2.62µM*,10µM*,8.7%,3.29µM*,-25.9,PR8 titer=6.5*
COc1ccc(CSc2nc(O)cc(=O)n2CC(C)C)cc1F,5.7%,3.55µM*,1.1%,15.4%,?,
CCCN(CCC)C1=N/C(=C\c2ccco2)C(=O)N1c1ccccc1,nt,1.12µM*,0.1%,-15.1%,0.2,
CCOC(=O)c1sc(=S)n(-c2cc(F)ccc2F)c1N,-13.5%,-49.2%,-0.8%,-10.5%,nt,
O=C(NN=C1CCCCCC1)c1cn(-c2ccccc2)nc1-c1ccccc1,5.9%,14.1µM*,7.8%,-8.1%,31.5,
